# Data as given in PubChem BioAssay (NCI).
# This is part of a sample that, as a whole, favours compounds with a hit. Of some 79,000 tested, about 15% had one in any assay. A number with no mark means an inactive call. Calls of active or inactive are those of the source. No stated cut-off is given here; in the data, active means growth inhibition above about 70%; inactive means the rest.
# Experiments:
# [1] = NCI Yeast Anticancer Drug Screen. Data for the rad52 strain (AID 147);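 further: 0% = growth of vehicle-treated control cultures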; settings: S. cerevisiae rad52 mutant growth inhibition, active compounds read high
# Summary of the method: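 The repair-mutant yeast strain was incubated with compounds, then growth was read and inhibition derived relative to vehicle.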
# [2] = NCI Yeast Anticancer Drug Screen. Data for the wt1 strain (AID 149);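 further: 0% = growth of vehicle-treated wt1 cultures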; settings: S. cerevisiae wt1 strain (SPY 50644) growth inhibition, active compounds read high
# Summary of the method: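 Compounds are added to wt1 yeast cultures. Growth is then measured. Inhibition is expressed relative to vehicle-treated controls.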
# [3] = NCI Yeast Anticancer Drug Screen. Data for the rad50EPP+ strain (AID 151);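 further: 0% = growth of vehicle-treated control cultures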; settings: S. cerevisiae rad50 mutant strain, active compounds read high
# Summary of the method: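 Vehicle-normalised growth inhibition; rad50EPP+ yeast strain, altered in DNA damage repair, compound-treated.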
# [4] = NCI Yeast Anticancer Drug Screen. Data for the mgt1 strain (AID 153); settings: S. cerevisiae mgt1 mutant growth inhibition, active compounds read high
# Summary of the method: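 Vehicle-normalized growth inhibition is determined in mgt1 yeast, a strain selected for a defined alteration in DNA repair or cell cycle control.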
# [5] = NCI Yeast Anticancer Drug Screen. Data for the rad50 strain (AID 155);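 further: 0% = growth of vehicle-only cultures of the same strain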; settings: S. cerevisiae rad50 strain growth inhibition, active compounds read high
# Summary of the method: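 Inhibition values express reduced yeast growth in compound-treated cultures relative to vehicle-treated controls.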
# [6] = NCI Yeast Anticancer Drug Screen. Data for the rad14 strain (AID 159);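 further: 0% = growth of vehicle-treated control cultures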; settings: S. cerevisiae rad14 strain growth inhibition, active compounds read high
# Summary of the method: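 A mutant yeast strain defective in DNA damage repair is treated with compound; inhibition of its growth is scored against untreated, vehicle-exposed cultures.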
# [7] = NCI Yeast Anticancer Drug Screen. Data for the sgs1 mgt1 strain (AID 161);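 further: 0% = growth of cultures given vehicle only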; settings: S. cerevisiae sgs1 mgt1 strain, active compounds read high
# Summary of the method: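 Yeast cells carrying a defined DNA-repair defect were exposed to test compounds. Growth inhibition was measured relative to vehicle-treated controls.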
# [8] = NCI Yeast Anticancer Drug Screen. Data for the cln2 rad14 strain (AID 165);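 further: 0% = growth equal to vehicle treated cultures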; settings: S. cerevisiae cln2 rad14 strain, active compounds read high
# Summary of the method: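 Readout is yeast growth inhibition versus vehicle-treated controls, using a strain with cln2 and rad14 alterations exposed to compound.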
# [9] = NCI Yeast Anticancer Drug Screen. Data for the bub3 strain (AID 167); settings: S. cerevisiae bub3 mutant strain, active compounds read high
# Summary of the method: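 Steps: expose the mutant yeast strain to compound; grow alongside vehicle-treated cultures; measure growth; express inhibition against the vehicle cultures.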
# [10] = NCI Yeast Anticancer Drug Screen. Data for the wt2 strain (AID 169);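 further: 0% = growth of vehicle-treated yeast cultures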; settings: S. cerevisiae wt2 strain growth inhibition, active compounds read high
# Summary of the method: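 Against vehicle-treated controls, the growth of yeast exposed to each compound was compared, and the inhibition was recorded.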
# [11] = NCI Yeast Anticancer Drug Screen. Data for the mlh1 strain (AID 171);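 further: 0% = growth of vehicle-treated control cultures of the same strain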; settings: S. cerevisiae mlh1 strain growth inhibition, active compounds read high
# Summary of the method: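 Measured: yeast growth. Reference: vehicle-treated controls. Organism: strain with a defined alteration affecting DNA damage repair or cell cycle control, treated with compound.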
# [12] = NCI Yeast Anticancer Drug Screen. Data for the mlh1 rad18 strain (AID 175); settings: S. cerevisiae mlh1 rad18 strain growth inhibition, active compounds read high
# Summary of the method: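 Genetically defined yeast (DNA repair-deficient) exposed to compounds; growth inhibition determined relative to vehicle.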
# [13] = NCI Yeast Anticancer Drug Screen. Data for the mec2-1 strain (AID 157); settings: S. cerevisiae mec2-1 strain, active compounds read high
# Summary of the method: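 Mutant yeast (mec2-1) grown with compound; growth inhibition relative to vehicle control reported.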
# [14] = NCI Yeast Anticancer Drug Screen. Data for the CLN2oe strain (AID 163);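 further: 0% = growth of vehicle-only control cultures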; settings: S. cerevisiae CLN2oe strain, active compounds read high
# Summary of the method: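 Compounds are applied to yeast harbouring a defined cell-cycle control change; reduced growth compared with vehicle-treated controls gives the value.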
# [15] = NCI Yeast Anticancer Drug Screen. Data for the sgs1 strain (AID 173);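 further: 0% = growth of vehicle-only control cultures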; settings: S. cerevisiae sgs1 mutant, active compounds read high
# Summary of the method: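 Each compound was added to cultures of the altered yeast strain. Growth was recorded, and inhibition was derived by comparison with vehicle controls.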
# [16] = NCI Yeast Anticancer Drug Screen. Data for the rad18 strain (AID 177); settings: S. cerevisiae rad18 mutant growth inhibition, active compounds read high
# Summary of the method: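 Vehicle-treated cultures served as the baseline for scoring compound-induced growth inhibition in DNA-repair-mutant yeast.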
# [17] = at 5.0 µM (retest, dose inferred, filed as 0.5)
# [18] = at 50.0 µM (retest, dose inferred, filed as 5.0)
smiles,measurement,setting,value
Cc1ccc(S(=O)(=O)NNC(=S)Nc2cccc3ccccc23)cc1,growth inhibition,[1]; at 1.2 µM,4%
same,growth inhibition,[1]; at 3.7 µM,2%
same,growth inhibition,[1]; at 11.0 µM,3%
same,growth inhibition,[1]; at 33.0 µM,7%
same,growth inhibition,[1]; at 100.0 µM,6%
same,growth inhibition,[2]; at 1.2 µM,-3%
same,growth inhibition,[2]; at 3.7 µM,-2%
same,growth inhibition,[2]; at 11.0 µM,-1%
same,growth inhibition,[2]; at 33.0 µM,1%
same,growth inhibition,[2]; at 100.0 µM,2%
same,growth inhibition,[3]; at 1.2 µM,10%
same,growth inhibition,[3]; at 3.7 µM,11%
same,growth inhibition,[3]; at 11.0 µM,20%
same,growth inhibition,[3]; at 33.0 µM,15%
same,growth inhibition,[3]; at 100.0 µM,1%
same,growth inhibition,[4]; at 1.2 µM,-1%
same,growth inhibition,[4]; at 3.7 µM,-4%
same,growth inhibition,[4]; at 11.0 µM,-1%
same,growth inhibition,[4]; at 33.0 µM,-28%
same,growth inhibition,[4]; at 100.0 µM,1%
same,growth inhibition,[5]; at 1.2 µM,0%
same,growth inhibition,[5]; at 3.7 µM,-4%
same,growth inhibition,[5]; [17],-4%
same,growth inhibition,[5]; at 11.0 µM,-10%
same,growth inhibition,[5]; at 33.0 µM,2%
same,growth inhibition,[5]; [18],16%
same,growth inhibition,[5]; at 50.0 µM,9.65%
same,growth inhibition,[5]; at 100.0 µM,2%
same,growth inhibition,[6]; at 1.2 µM,-6%
same,growth inhibition,[6]; at 3.7 µM,-4%
same,growth inhibition,[6]; at 11.0 µM,-8%
same,growth inhibition,[6]; at 33.0 µM,-4%
same,growth inhibition,[6]; at 100.0 µM,-3%
same,growth inhibition,[7]; [17],-23%
same,growth inhibition,[7]; [18],41%
same,growth inhibition,[7]; at 50.0 µM,49.6%
same,growth inhibition,[8]; [17],-1%
same,growth inhibition,[8]; [18],17%
same,growth inhibition,[8]; at 50.0 µM,13.4%
same,growth inhibition,[9]; at 1.2 µM,-1%
same,growth inhibition,[9]; at 3.7 µM,0%
same,growth inhibition,[9]; [17],-19%
same,growth inhibition,[9]; at 11.0 µM,10%
same,growth inhibition,[9]; at 33.0 µM,14%
same,growth inhibition,[9]; [18],96% (active)
same,growth inhibition,[9]; at 50.0 µM,66.5%
same,growth inhibition,[9]; at 100.0 µM,29%
same,growth inhibition,[10]; at 1.2 µM,-2%
same,growth inhibition,[10]; at 3.7 µM,-1%
same,growth inhibition,[10]; at 11.0 µM,2%
same,growth inhibition,[10]; at 33.0 µM,8%
same,growth inhibition,[10]; at 100.0 µM,7%
same,growth inhibition,[11]; at 1.2 µM,0%
same,growth inhibition,[11]; at 3.7 µM,-6%
same,growth inhibition,[11]; at 11.0 µM,-2%
same,growth inhibition,[11]; at 33.0 µM,0%
same,growth inhibition,[11]; at 100.0 µM,-5%
same,growth inhibition,[12]; [17],-8%
same,growth inhibition,[12]; [18],29%
same,growth inhibition,[12]; at 50.0 µM,-1.25%
CCCCCCCCCC/C=C\C(=O)O,growth inhibition,[1]; at 1.2 µM,-3%
same,growth inhibition,[1]; at 3.7 µM,-1%
same,growth inhibition,[1]; at 11.0 µM,-9%
same,growth inhibition,[1]; at 33.0 µM,-13%
same,growth inhibition,[1]; at 100.0 µM,97% (active)
same,growth inhibition,[2]; at 1.2 µM,-12%
same,growth inhibition,[2]; at 3.7 µM,-18%
same,growth inhibition,[2]; at 11.0 µM,-35%
same,growth inhibition,[2]; at 33.0 µM,-23%
same,growth inhibition,[2]; at 100.0 µM,97% (active)
same,growth inhibition,[3]; at 1.2 µM,0%
same,growth inhibition,[3]; at 3.7 µM,-1%
same,growth inhibition,[3]; at 11.0 µM,0%
same,growth inhibition,[3]; at 33.0 µM,62%
same,growth inhibition,[3]; at 100.0 µM,75% (active)
same,growth inhibition,[5]; at 1.2 µM,15%
same,growth inhibition,[5]; at 3.7 µM,10%
same,growth inhibition,[5]; [17],39%
same,growth inhibition,[5]; at 11.0 µM,-5%
same,growth inhibition,[5]; at 33.0 µM,8%
same,growth inhibition,[5]; [18],68%
same,growth inhibition,[5]; at 50.0 µM,78% (active)
same,growth inhibition,[5]; at 100.0 µM,97% (active)
same,growth inhibition,[13]; at 1.2 µM,4%
same,growth inhibition,[13]; at 3.7 µM,5%
same,growth inhibition,[13]; [17],36%
same,growth inhibition,[13]; at 11.0 µM,-11%
same,growth inhibition,[13]; at 33.0 µM,49%
same,growth inhibition,[13]; [18],74% (active)
same,growth inhibition,[13]; at 50.0 µM,79.8% (active)
same,growth inhibition,[13]; at 100.0 µM,95% (active)
same,growth inhibition,[6]; at 1.2 µM,-3%
same,growth inhibition,[6]; at 3.7 µM,-5%
same,growth inhibition,[6]; at 11.0 µM,-1%
same,growth inhibition,[6]; at 33.0 µM,38%
same,growth inhibition,[6]; at 100.0 µM,98% (active)
same,growth inhibition,[7]; [17],-18%
same,growth inhibition,[7]; [18],58%
same,growth inhibition,[7]; at 50.0 µM,88.5% (active)
same,growth inhibition,[14]; at 1.2 µM,15%
same,growth inhibition,[14]; at 3.7 µM,25%
same,growth inhibition,[14]; at 11.0 µM,7%
same,growth inhibition,[14]; at 33.0 µM,-20%
same,growth inhibition,[14]; at 100.0 µM,97% (active)
same,growth inhibition,[8]; [17],67%
same,growth inhibition,[8]; [18],73% (active)
same,growth inhibition,[8]; at 50.0 µM,46.5%
same,growth inhibition,[9]; at 1.2 µM,-6%
same,growth inhibition,[9]; at 3.7 µM,-15%
same,growth inhibition,[9]; [17],-7%
same,growth inhibition,[9]; at 11.0 µM,-29%
same,growth inhibition,[9]; at 33.0 µM,-10%
same,growth inhibition,[9]; [18],73% (active)
same,growth inhibition,[9]; at 50.0 µM,85.8% (active)
same,growth inhibition,[9]; at 100.0 µM,97% (active)
same,growth inhibition,[10]; at 1.2 µM,-14%
same,growth inhibition,[10]; at 3.7 µM,-15%
same,growth inhibition,[10]; at 11.0 µM,-18%
same,growth inhibition,[10]; at 33.0 µM,-7%
same,growth inhibition,[10]; at 100.0 µM,97% (active)
same,growth inhibition,[11]; at 1.2 µM,-10%
same,growth inhibition,[11]; at 3.7 µM,-4%
same,growth inhibition,[11]; at 11.0 µM,-20%
same,growth inhibition,[11]; at 33.0 µM,10%
same,growth inhibition,[11]; at 100.0 µM,97% (active)
same,growth inhibition,[15]; at 1.2 µM,-7%
same,growth inhibition,[15]; at 3.7 µM,-5%
same,growth inhibition,[15]; at 11.0 µM,-9%
same,growth inhibition,[15]; at 33.0 µM,19%
same,growth inhibition,[15]; at 100.0 µM,98% (active)
same,growth inhibition,[12]; [17],37%
same,growth inhibition,[12]; [18],69%
same,growth inhibition,[12]; at 50.0 µM,73.8% (active)
same,growth inhibition,[16]; at 1.2 µM,0%
same,growth inhibition,[16]; at 3.7 µM,1%
same,growth inhibition,[16]; at 11.0 µM,-5%
same,growth inhibition,[16]; at 33.0 µM,19%
same,growth inhibition,[16]; at 100.0 µM,97% (active)
